Experimental data taken from PubChem BioAssay (EPA / NIEHS).
Activity calls are given as the source filed them. Rule for the calls: active = hit-call score of the fitted dose curve at least 0.9, where 1 is the maximum; inactive = score below 0.9.

How the values were obtained:
[1] = ATG_CRE_CIS: Attagene CIS-FACTORIAL HepG2 Assay for human cAMP Responsive Element (CRE) binding protein 3 (AID 2282926); details: HepG2 CRE cis-reporter, Attagene multiplexed mRNA; actives raise or lower the signal
Procedure, shortened: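 Capillary electrophoresis of 6-FAM-labelled, HpaI-digested PCR products quantified reporter transcripts. These came from HepG2 transiently transfected with cis-element reporters and exposed to test chemicals for 24 hours, with DMSO defining baseline activity.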

[2] = molecular target: CCAAT/enhancer-binding protein beta (Homo sapiens) (UniProt P17676); assay: ATG_C_EBP_CIS: Attagene CIS-FACTORIAL HepG2 Assay for human CCAAT/Enhancer Binding Protein (C/EBP) beta (AID 2282927); details: HepG2 Attagene cis-factorial transcription factor reporter; actives raise or lower the signal
Procedure, shortened: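 Following a 24 h incubation with test chemical, transfected HepG2 cells yielded RNA whose reporter transcripts were quantified by RT-PCR and fluorescent capillary electrophoresis, with DMSO serving as baseline for bidirectional fitting.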

[3] = ATG_CMV_CIS: Attagene CIS-FACTORIAL HepG2 Assay for human CMV (Internal Marker) (AID 2282928); details: HepG2 CMV promoter reporter, transcription factor profiling; actives raise or lower the signal;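 note: endpoint acts as a background internal control marker rather than a target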
Procedure, shortened: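 Readout: fluorescent reporter cDNA fragments separated by capillary electrophoresis after RT-PCR and HpaI cut. Cells: HepG2 carrying transfected cis-promoter reporter constructs, dosed 24 h. Endpoint serves as background internal-marker control, fit bidirectionally versus DMSO.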

[4] = molecular target: Aryl hydrocarbon receptor (Homo sapiens) (UniProt P35869); assay: ATG_Ahr_CIS: Attagene CIS-FACTORIAL HepG2 Assay for human Aryl Hydrocarbon Receptor (Ahr) (AID 2282930); details: HepG2 AhR cis-factorial reporter transcription; actives raise or lower the signal
Procedure, shortened: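 Values derive from bidirectional fitting against DMSO negative control. Underlying signal: cis-element reporter mRNA in transiently transfected HepG2, harvested 24 h post-dose and measured by RT-PCR plus capillary electrophoresis.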

[5] = ATG_AP_1_CIS: Attagene CIS-FACTORIAL HepG2 Assay for human Activator Protein 1 (AP-1) (AID 2282931); details: HepG2 Attagene cis-factorial AP-1 reporter mRNA; actives raise or lower the signal
Procedure, shortened: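 After 24 h incubation with test chemical, RNA from transfected HepG2 cells was reverse-transcribed, amplified, fluorescently labelled and digested before capillary electrophoresis. Reporters were driven by cis-regulatory promoters; activity fitted bidirectionally versus DMSO.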

[6] = ATG_AP_2_CIS: Attagene CIS-FACTORIAL HepG2 Assay for human Activator Protein 2 (AP-2) (AID 2282932); details: HepG2 AP-2 cis-reporter, Attagene transcription factor profiling; actives raise or lower the signal
Procedure, shortened: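 Cells (HepG2) transfected with promoter-driven reporter constructs, treated 24 h. Total RNA reverse-transcribed, reporter cDNA PCR-amplified, FAM-labelled by primer extension, digested, resolved by capillary electrophoresis. Activity fitted both directions versus DMSO.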

[7] = ATG_BRE_CIS: Attagene CIS-FACTORIAL HepG2 Assay for human Bone Morphogenetic Protein (BMP) Response Element (BRE) (AID 2282933); details: HepG2 BMP response element reporter, Attagene transcription factor profiling; actives raise or lower the signal
Procedure, shortened: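 HepG2 cells transiently transfected with CIS reporter units (endogenous TF activity, BMP response element), dosed 24 h. Reporter mRNA quantified by RT-PCR, fluorescent labelling and capillary electrophoresis; bidirectional fit vs DMSO baseline.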

[8] = molecular target: Retinoic acid receptor alpha (Homo sapiens) (UniProt P10276); assay: ATG_DR5_RAR_CIS: Attagene CIS-FACTORIAL HepG2 Assay for human Retinoic Acid Receptor Alpha (RARE), DR5 submotif (AID 2282934); details: HepG2 Attagene cis-factorial RARE DR5 reporter, mRNA; actives raise or lower the signal;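 for AC50: reporter responds to endogenous RAR alpha beta and gamma in HepG2 not RARA alone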
Procedure, shortened: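 Endpoint fitted in both directions relative to DMSO as negative control. It reflects DR5 cis-element reporter mRNA induction in transiently transfected HepG2 cells, measured 24 h after dosing through RT-PCR and fluorescent capillary electrophoresis.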

[9] = molecular target: Transcription factor E2F1 (Homo sapiens) (UniProt Q01094); assay: ATG_E2F_CIS: Attagene CIS-FACTORIAL HepG2 Assay for human E2F Transcription Factor 1 (AID 2282935); details: HepG2 Attagene cis-reporter, E2F reporter RNA transcripts; actives raise or lower the signal
Procedure, shortened: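 First, HepG2 cells were transfected with reporter transcription units. Next, they were dosed for 24 h. Then RNA was isolated, converted to cDNA, PCR-amplified, FAM-labeled, HpaI-digested and analyzed by capillary electrophoresis.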

[10] = ATG_E_Box_CIS: Attagene CIS-FACTORIAL HepG2 Assay for human Enhancer Box (E-box) (AID 2282936); details: HepG2 E-box cis-reporter transcription, actives raise or lower the signal
Procedure, shortened: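 Endogenous transcription factor activity was sensed in human HepG2 liver cells through transfected cis-promoter reporter units. After 24 h of dosing, total RNA was reverse-transcribed and reporter cDNA resolved by capillary electrophoresis.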

[11] = ATG_M_61_CIS: Attagene CIS-FACTORIAL HepG2 Assay for M61 Transcription Factor (Internal Marker) (AID 2282937); details: HepG2 Attagene CIS-FACTORIAL M61 internal marker reporter; actives raise or lower the signal
Procedure, shortened: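 Using transiently transfected HepG2 liver cells, reporter transcript levels were assessed 24 h post-dosing by RT-PCR and capillary electrophoresis. Changes in either direction were fitted relative to DMSO controls.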

[12] = ATG_EGR_CIS: Attagene CIS-FACTORIAL HepG2 Assay for human Early Growth Response 1 (EGR1) (AID 2282938); details: HepG2 Attagene CIS-FACTORIAL EGR reporter mRNA; actives raise or lower the signal
Procedure, shortened: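 Fluorescent capillary-electrophoresis signal of reporter cDNA fragments serves as read-out. HepG2 cells bear transiently transfected cis-promoter reporter units and are exposed 24 h; gain- or loss-of-signal is fitted against DMSO.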

[13] = ATG_M_19_CIS: Attagene CIS-FACTORIAL HepG2 Assay for M19 Transcription Factor (Internal Marker) (AID 2282939); details: HepG2 Attagene CIS-FACTORIAL M19 internal marker reporter; actives raise or lower the signal
Procedure, shortened: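 HepG2 cells transiently transfected with cis-regulated multiplexed reporter units, dosed 24 h. Reporter mRNA quantified by RT-PCR and capillary electrophoresis; internal background marker fitted bidirectionally versus DMSO.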

[14] = ATG_Ets_CIS: Attagene CIS-FACTORIAL HepG2 Assay for human Erythroblast Transformation Specific (ETS) (AID 2282941); details: HepG2 ETS cis-reporter transcription, actives raise or lower the signal
Procedure, shortened: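 RT-PCR/capillary electrophoresis fluorescence read-out of reporter mRNA; HepG2 transient multi-reporter transfection; 24 h compound exposure; gain or loss of signal fitted bidirectionally relative to DMSO.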

[15] = molecular target: Hepatocyte nuclear factor 3-beta (Homo sapiens) (UniProt Q9Y261); assay: ATG_FoxA2_CIS: Attagene CIS-FACTORIAL HepG2 Assay for human Forkhead box A2 (FOXA2) (AID 2282942); details: HepG2 cis-reporter transcription factor activity, 24 h; actives raise or lower the signal
Procedure, shortened: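 Fluorescence signal of reporter cDNA fragments, separated by capillary electrophoresis, reflects endogenous transcription factor activity in transfected HepG2 after 24 h. Both increases and decreases fitted against DMSO.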

[16] = ATG_FoxO_CIS: Attagene CIS-FACTORIAL HepG2 Assay for human Forkhead box O (FoxO) (AID 2282943); details: HepG2 Attagene cis-reporter, FoxO element, mRNA; actives raise or lower the signal
Procedure, shortened: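 Values reflect reporter mRNA induction or loss in HepG2 cells 24 h post-dosing, fitted bidirectionally with DMSO as negative control and baseline. Detection used RT-PCR and fluorescence capillary electrophoresis.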

[17] = ATG_GATA_CIS: Attagene CIS-FACTORIAL HepG2 Assay for human GATA Binding Protein (AID 2282944); details: HepG2 GATA cis-element reporter, Attagene multiplex mRNA; actives raise or lower the signal
Procedure, shortened: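 HepG2 cells transiently transfected with multiplexed cis-element reporter units measure endogenous GATA activity; after 24 h compound exposure, reporter mRNA quantified by RT-PCR and capillary electrophoresis. Changes fitted in both directions vs DMSO.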

[18] = ATG_GLI_CIS: Attagene CIS-FACTORIAL HepG2 Assay for human Zinc Finger Protein GLI1 (AID 2282945); details: HepG2, Attagene cis-factorial reporter mRNA, GLI element; actives raise or lower the signal
Procedure, shortened: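 HepG2 cells transiently transfected with cis-promoter multiplexed reporter units report endogenous transcription factor activity. After 24 h chemical exposure, reporter mRNA was quantified by RT-PCR, 6-FAM labelling, HpaI digestion and capillary electrophoresis, with bidirectional fitting against DMSO.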

Measured: AC50

Sequence of CCAAT/enhancer-binding protein beta (Homo sapiens) (P17676 whole entry, looked up): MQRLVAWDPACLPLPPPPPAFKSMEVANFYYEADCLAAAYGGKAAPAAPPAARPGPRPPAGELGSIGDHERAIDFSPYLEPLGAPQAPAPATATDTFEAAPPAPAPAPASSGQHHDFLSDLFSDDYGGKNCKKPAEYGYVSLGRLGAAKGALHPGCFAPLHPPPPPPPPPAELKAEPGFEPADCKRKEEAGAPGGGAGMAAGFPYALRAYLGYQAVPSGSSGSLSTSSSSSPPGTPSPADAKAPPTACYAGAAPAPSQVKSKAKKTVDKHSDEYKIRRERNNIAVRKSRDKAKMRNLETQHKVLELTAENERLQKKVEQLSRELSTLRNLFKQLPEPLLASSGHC
Sequence of Transcription factor E2F1 (Homo sapiens) (Q01094 whole entry, looked up): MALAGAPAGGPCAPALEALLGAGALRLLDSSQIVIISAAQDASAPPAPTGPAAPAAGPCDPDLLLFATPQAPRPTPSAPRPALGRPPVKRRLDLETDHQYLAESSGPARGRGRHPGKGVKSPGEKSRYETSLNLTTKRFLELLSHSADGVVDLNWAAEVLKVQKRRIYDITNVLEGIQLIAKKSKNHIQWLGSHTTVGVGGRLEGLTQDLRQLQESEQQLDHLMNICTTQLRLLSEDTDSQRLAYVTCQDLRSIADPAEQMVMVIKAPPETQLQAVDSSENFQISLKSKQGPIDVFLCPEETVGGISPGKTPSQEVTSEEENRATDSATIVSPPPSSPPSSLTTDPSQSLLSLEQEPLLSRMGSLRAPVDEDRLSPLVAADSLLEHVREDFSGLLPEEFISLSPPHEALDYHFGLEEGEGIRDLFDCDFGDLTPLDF
Sequence of Retinoic acid receptor alpha (Homo sapiens) (P10276 whole entry, looked up): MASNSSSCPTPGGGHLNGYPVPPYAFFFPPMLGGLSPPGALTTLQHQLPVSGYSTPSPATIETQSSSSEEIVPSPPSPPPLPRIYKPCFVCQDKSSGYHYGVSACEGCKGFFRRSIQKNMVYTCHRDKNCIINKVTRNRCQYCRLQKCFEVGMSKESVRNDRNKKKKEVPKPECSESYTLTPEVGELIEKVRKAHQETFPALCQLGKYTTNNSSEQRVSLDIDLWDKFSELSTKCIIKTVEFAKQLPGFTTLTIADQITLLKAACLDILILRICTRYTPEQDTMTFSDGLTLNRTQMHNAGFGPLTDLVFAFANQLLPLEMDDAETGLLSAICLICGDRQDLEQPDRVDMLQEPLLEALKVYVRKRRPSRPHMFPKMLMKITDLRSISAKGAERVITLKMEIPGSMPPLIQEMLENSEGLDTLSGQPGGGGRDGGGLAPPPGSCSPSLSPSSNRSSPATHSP
Sequence of Aryl hydrocarbon receptor (Homo sapiens) (P35869 whole entry, looked up): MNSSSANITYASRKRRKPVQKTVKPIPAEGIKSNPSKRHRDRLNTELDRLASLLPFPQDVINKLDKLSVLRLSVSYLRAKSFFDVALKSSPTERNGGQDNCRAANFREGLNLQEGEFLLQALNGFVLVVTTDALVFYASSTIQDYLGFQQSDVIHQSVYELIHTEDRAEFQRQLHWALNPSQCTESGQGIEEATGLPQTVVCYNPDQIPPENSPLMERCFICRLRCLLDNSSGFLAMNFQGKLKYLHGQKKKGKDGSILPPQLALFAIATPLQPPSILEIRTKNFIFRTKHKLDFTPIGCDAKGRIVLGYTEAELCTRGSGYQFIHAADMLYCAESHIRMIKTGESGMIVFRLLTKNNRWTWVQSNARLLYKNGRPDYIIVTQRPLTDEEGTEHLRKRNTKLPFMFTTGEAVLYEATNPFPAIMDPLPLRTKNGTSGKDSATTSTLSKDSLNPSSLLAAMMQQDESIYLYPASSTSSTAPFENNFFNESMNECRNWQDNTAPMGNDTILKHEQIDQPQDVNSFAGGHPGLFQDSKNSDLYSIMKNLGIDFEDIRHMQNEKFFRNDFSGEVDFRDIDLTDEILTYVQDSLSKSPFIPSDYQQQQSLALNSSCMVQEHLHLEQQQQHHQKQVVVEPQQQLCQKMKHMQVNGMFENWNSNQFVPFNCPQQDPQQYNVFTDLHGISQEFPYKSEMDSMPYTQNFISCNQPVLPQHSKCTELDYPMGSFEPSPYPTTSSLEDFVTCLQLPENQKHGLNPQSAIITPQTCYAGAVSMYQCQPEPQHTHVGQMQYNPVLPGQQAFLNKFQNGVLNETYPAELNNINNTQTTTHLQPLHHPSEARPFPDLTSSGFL
Sequence of Hepatocyte nuclear factor 3-beta (Homo sapiens) (Q9Y261 whole entry, looked up, the tested form may be a part): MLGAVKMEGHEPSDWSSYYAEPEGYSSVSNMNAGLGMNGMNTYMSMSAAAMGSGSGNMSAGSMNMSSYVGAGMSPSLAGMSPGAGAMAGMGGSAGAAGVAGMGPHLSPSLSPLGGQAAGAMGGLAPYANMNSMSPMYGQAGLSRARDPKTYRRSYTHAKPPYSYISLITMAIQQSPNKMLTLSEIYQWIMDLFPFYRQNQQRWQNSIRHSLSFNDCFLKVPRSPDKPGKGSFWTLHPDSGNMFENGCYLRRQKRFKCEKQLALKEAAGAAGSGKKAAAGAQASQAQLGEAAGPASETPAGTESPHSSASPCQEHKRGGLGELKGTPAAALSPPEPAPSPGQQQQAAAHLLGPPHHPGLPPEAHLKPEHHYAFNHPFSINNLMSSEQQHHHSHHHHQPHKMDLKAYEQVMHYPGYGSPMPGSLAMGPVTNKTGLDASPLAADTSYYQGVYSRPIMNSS

CCc1cccc(C)c1N(C(=O)CCl)C(C)COC (stereo unspecified)
active: [5] 9.57 µM
inactive: all other assays above

CCCCN(CC)c1c([N+](=O)[O-])cc(C(F)(F)F)cc1[N+](=O)[O-]
active: [8] 20.1 µM
inactive: all other assays above

CCc1cnc(C2=NC(C)(C(C)C)C(=O)N2)c(C(=O)O)c1 (stereo unspecified)
not listed: [9]
inactive: all other assays above

CN(C)C(=O)Nc1cccc(C(F)(F)F)c1
not listed: [9]
inactive: all other assays above

CNc1cnn(-c2cccc(C(F)(F)F)c2)c(=O)c1Cl
active: [1] 19.7 µM | [5] 29.5 µM | [7] 17.8 µM
not listed: [9]
inactive: all other assays above

CCNc1nc(Cl)nc(NC(C)(C)C#N)n1
not listed: [8] | [9]
inactive: all other assays above

CC(C1CC1)C(O)(Cn1cncn1)c1ccc(Cl)cc1 (stereo unspecified)
not listed: [9]
inactive: all other assays above

CCOC(=O)CC(SP(=O)(OC)OC)C(=O)OCC (stereo unspecified)
inactive: all assays above

CC(C)=CC1C(C(=O)OCN2C(=O)C3=C(CCCC3)C2=O)C1(C)C (stereo unspecified)
active: [1] 38.4 µM | [2] 10.9 µM | [5] 71.2 µM | [7] 50 µM | [12] 62.1 µM
not listed: [8]
inactive: all other assays above

CCCSP(=O)(OCC)SCCC
inactive: all assays above

CNC(=O)ON=C(C)SC
not listed: [8]
inactive: all other assays above

S=C1NCCN1
inactive: all assays above

Nc1nc(N)nc(NC2CC2)n1
not listed: [9]
inactive: all other assays above

CCOP(=S)(OCC)Oc1cc(C)nc(C(C)C)n1
active: [3] 29.8 µM | [4] 16.3 µM
not listed: [8] | [9]
inactive: all other assays above

CCOP(=S)(OCC)SCCSCC
not listed: [9]
inactive: all other assays above

CCOC(=O)COc1cc(-c2nn(C)c(OC(F)F)c2Cl)c(F)cc1Cl
inactive: all assays above
